From PubChem BioAssay AID720697 (Broad Institute, 2013) come the findings set out here.

Results with a measured potency or affinity are listed apart. Inconclusive results are not listed. A number with no mark means an inactive call. Activity calls are given as the source filed them.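 The calls were made as follows: active = signal loss with fitted half-maximal concentration at or below twice the top valid tested dose in every test run; inconclusive = runs disagree, flat 30 to 70% signal loss, or poor fit; inactive = all runs flat, opposite direction, or potency beyond limit.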

The experiment in a line: HEK293T cytotoxicity, dose response, cytotoxicity control for miR-122 modulator project, cell-based, inhibitor set, cherry-pick, set 2 (AID 720697).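 Also: 0% = median of neutral control wells and -100% = MG132 positive control wells.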 The settings on record: HEK293T viability, CellTiter-Glo luminescence, 48 h; series mostly up to 26 µM. Background: In ATP-based viability assays light output follows the ATP content of the culture.
As to `Cc1cc(C)cc(Oc2ccc(NC(=O)C3CC=CCC3C(=O)O)cc2)c1` (centres undefined), the result was inactive.
With `COC(=O)C[C@@H]1CC[C@@H]2[C@@H](COc3ccc(NC(=O)c4cscn4)cc3C(=O)N2C)O1`, the call was inactive.
With `CCCCNC(=O)Nc1nnc(-c2ccc(OCC)cc2)o1`, the molecule was called inactive.
`CC(=O)Nc1ccc2c(c1)C(=O)N(C)[C@H]1CC[C@H](CC(=O)Nc3ccccc3Cl)O[C@@H]1CO2`: the result was inactive.
Take `CCCC(=O)Nc1ccc2c(c1)C(=O)N(C)[C@@H]1CC[C@H](CC(=O)NCc3cccc(F)c3)O[C@H]1CO2`: the outcome was inactive.
Consider `Cc1ccccc1NC(=O)Nc1ccc2c(c1)C(=O)N(C)[C@H]1CC[C@@H](CC(=O)O)O[C@H]1CO2`, for which the outcome was inactive.
On to `C[C@@H]1CN([C@@H](C)CO)C(=O)c2cccc(NC(=O)c3ccc(-c4nccs4)cc3)c2O[C@H]1CN(C)Cc1ccc2c(c1)OCO2`, for which the call was inactive.
As to `C[C@H](CO)N1C[C@H](C)[C@H](CN(C)C(=O)Nc2cccc3ccccc23)Oc2ncc(C#Cc3ccc(C(F)(F)F)cc3)cc2C1=O`, the molecule was called inactive.
For `COc1ccccc1NC(=O)N1CCCCN2[C@H](CO)[C@H](c3ccc(C#CC4CCCC4)cc3)[C@H]2C1`, the outcome was inactive.
Turning to `CC1(C)CC(=O)c2cnc(NC(=O)c3ccco3)nc2C1`, the result was inactive.
`CN(C)CCNC(=O)C1CC(=O)N(c2ccc(F)c(Cl)c2)C1` (centres undefined): the molecule was called inactive.
Take `CCOc1ccc(CCNC(=O)C2CCN(S(=O)(=O)N3CCC(C)CC3)CC2)cc1OCC`: the call was inactive.
`Cc1nn(C)cc1NC(=O)C[C@H]1CC[C@H]2[C@H](COc3ccc(NC(=O)c4cccc(F)c4)cc3C(=O)N2C)O1`: the call was inactive.
On the same count and under the same terms, with `O=C(Nc1ccc(F)cc1)N1C[C@@H]2[C@H](c3ccccc31)[C@H](CO)N2C(=O)Cc1ccccc1` the entry was “inactive”.
In the case of `O=C(Nc1ccccc1N1CCN(C(=O)c2ccc(Cl)cc2)CC1)c1cccnc1`, the outcome was inactive.
Same read-out and setting: for `CCN(C[C@@H]1[C@@H](c2ccccc2)[C@@H](CO)N1C(=O)COC)S(C)(=O)=O` the value was “inactive”; for `CN1C(=O)c2cc(NC(=O)c3ccc4c(c3)OCO4)ccc2OC[C@H]2O[C@H](CC(=O)O)CC[C@@H]21`, “inactive”.
With `CC(=O)N1[C@H](CO)[C@@H](c2ccccc2)[C@H]1CN(C(=O)NC(C)C)C1CCCC1`, the molecule was called inactive.
Take `CNC(=O)C[C@H]1CC[C@@H]2[C@H](COc3ccc(NC(=O)c4ccccc4OC)cc3C(=O)N2C)O1`: the result was inactive.
Still for that read-out and setting: with `CN1C(=O)c2cc(NC(=O)c3cccc(F)c3)ccc2OC[C@@H]2O[C@H](CC(=O)O)CC[C@@H]21` the entry was “inactive”.
On the same count and under the same terms, with `Cc1ccccc1NCN1C(=O)C2C3C=CC(C3)C2C1=O` (centres undefined) the entry was “inactive”.
For `CNC(=O)c1nc(C)n(-c2cc(Cl)cc(Cl)c2)n1`, the activity change, negative = cytotoxicity is 4.99% [at 6 µM].
Turning to `CC(C)C#Cc1ccc2c(c1)O[C@H](CN(C)C(=O)c1ccncc1)[C@H](C)CN([C@H](C)CO)S2(=O)=O`, the call was inactive.
As to `Cc1ccc(S(=O)(=O)NCCCNS(C)(=O)=O)cc1`, the molecule was classed as inactive.
The same measure, in the same setting: with `CCC(=O)N1[C@H](CN(CC)C(=O)c2ccccc2)[C@@H](c2ccccc2)[C@@H]1CO` the entry was “inactive”.
Consider `CC(C)NC(=O)Nc1ccc2c(c1)C(=O)N(C)[C@@H]1CC[C@H](CC(=O)NCC(F)(F)F)O[C@H]1CO2`, for which the molecule was called inactive.
With `C[C@@H]1CN([C@H](C)CO)S(=O)(=O)c2ccc(C3=CCCC3)cc2O[C@@H]1CN(C)C(=O)C1CCOCC1`, the outcome was inactive.
Take `CCC(=O)NC[C@H]1[C@H](c2ccc(C3=CCCC3)cc2)[C@H](CO)N1C(C)=O`: the molecule was called inactive.
For the molecule `O=C(CN1CCN(c2nc(-c3ccccc3)cs2)CC1)Nc1ccc2c(c1)OCO2`, the call was inactive.
On the same count and under the same terms, for `CN1C(=O)c2cc(NC(=O)Nc3ccc(Cl)cc3)ccc2OC[C@@H]2O[C@@H](CC(=O)NCCN3CCCCC3)CC[C@H]21` the value was “inactive”; for `N=c1n(CC(=O)c2ccc(Br)s2)c2ccccc2n1Cc1ccccc1`, “inactive”.
`C/C=C/c1ccc([C@@H]2[C@H](CO)N(Cc3ccccn3)[C@H]2CNC(=O)CC)cc1`: the outcome was inactive.
Consider `CNC(=O)C[C@H]1CC[C@@H]2[C@H](COc3ccc(NC(=O)c4ccc(OC)cc4)cc3C(=O)N2C)O1`, for which the result was inactive.
For the molecule `COc1ccc(S(=O)(=O)Nc2ccc3c(c2)CC(=O)N([C@@H](C)CO)C[C@@H](C)[C@H](CN(C)Cc2ccc(-c4ccccc4)cc2)O3)cc1`, the molecule was classed as inactive.
For `O=C(NCCCN1CCCC1)c1ccc(CSCc2cccc(Cl)c2)o1`, the molecule was called inactive.
As for `CCCNC(=O)Nc1ccc2c(c1)OC[C@H](C)N(CCC)C[C@H](C)[C@H](OC)CN(C)C2=O`, the molecule was called inactive.
As for `O=C(c1cccnc1)N1C[C@H]2[C@@H](c3ccccc31)[C@H](CO)N2C(=O)Nc1ccccc1`, the outcome was inactive.
Consider `Cc1cc(C)cc(NC(=O)c2ccc(CSc3nnc(C)s3)cc2)c1`, for which the result was inactive.
Consider `CCC(=O)N(C)C[C@H]1Oc2cc(C#CC3CCCCC3)ccc2S(=O)(=O)N([C@@H](C)CO)C[C@H]1C`, for which the outcome was inactive.
